Reference: the supplement of paper PMC6763611

System: Plasmodium falciparum NF54
Test: growth inhibition relative to untreated control; higher = more inhibition
Conditions: 72 h
In short: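 In dark 96-well half-area plates, each well held 100 μL of P. falciparum NF54 ring-stage culture at 1% parasitemia and 1% hematocrit. The cultures received a single test-compound dose of 5 μM or 1 μM and were kept at 37 °C for 72 h, in minimal RPMI either plain or enriched with folate (2.2 μM), pABA (7.3 μM), pHBA (7.3 μM), tyrosine (111 μM), phenylalanine (90 μM) and tryptophan. SYBR Green staining gave growth inhibition, expressed against untreated wells, with uninfected erythrocytes serving as the background.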

[1] = 1 µM, MM + chorismate end-products (CM screening medium)
[2] = 5 µM, MM + chorismate end-products (CM screening medium)

| Compound | growth inhibition [1] | growth inhibition (1 µM, minimal medium (MM)) | growth inhibition [2] | growth inhibition (5 µM, minimal medium (MM)) |
| --- | --- | --- | --- | --- |
| CC(C)(CN)c1nc(-c2ccc(Cl)c(O)c2)c(-c2ccnc(N)n2)[nH]1 | 78.9% | 70.8% | 30.1% | 6.08% |
| NCCN(C(=O)c1ccc(Cl)cc1Cl)c1ccc(OCc2ccc(Cl)cc2)cc1 | 33.8% | 27.2% | 97.9% | 91.1% |
| CC(=O)NCC1CN(c2ccc(-c3ccc(CO)cc3)c(F)c2)C(=O)O1 (centres undefined) | < 0% | 7.91% | 31.4% | 17.6% |
| O=C(Nc1nnc(-c2ccc(Cl)s2)o1)c1ccc(Cl)s1 | 34.8% | 22.8% | < 0% | < 0% |
| CCOC(=O)NC(=O)c1ccsc1NC(=O)c1nc2ccccc2s1 | 36.1% | < 0% | < 0% | < 0% |
| FC(F)(F)c1cnc(Sc2nnc(-c3ccncc3)o2)c(Cl)c1 | 53% | 61.3% | 64% | < 0% |
| CC1CC1C(=O)NC1CCN(CC2(c3ccccc3)CCCCC2)CC1 (centres undefined) | 96.1% | 94.5% | 90.8% | 92% |
| C[C@H]1c2cccc(O)c2C(=O)C2=C(O)[C@]3(O)C(=O)C(C(N)=O)=C(O)[C@@H](N(C)C)[C@@H]3[C@@H](O)[C@@H]21 | 50.6% | 50.7% | 41% | < 0% |
| CCN(CC)S(=O)(=O)c1ccc(Cl)c(C(=O)Nc2ccc3nc(C)sc3c2)c1 | 98.3% | 96.2% | 91.3% | 94.1% |
| CCC(NC(=O)c1ccccc1NC(=O)c1ccc(C)cc1)C(=O)OC (centres undefined) | 97.3% | 96.2% | 97.1% | 91.3% |
| FC(F)(F)c1ccc(N(c2cccnc2)C2CCN(c3ccc(C(F)(F)F)cn3)CC2)cc1 | 60.2% | 38.4% | 93.8% | 90.5% |
| CC(C)=CCC/C(C)=C/CNCCNC1C2CC3CC(C2)CC1C3 (centres undefined) | 88.5% | 92.6% | > 100% | 91.3% |
| CCn1cnc2c(Nc3cc(F)cc(F)c3)nc(C#N)nc21 | 36.4% | < 0% | 40.3% | < 0% |
| CO[C@@H](C(=O)N1Cc2[nH]nc(NC(=O)c3ccc(N4CCN(C)CC4)cc3)c2C1)c1ccccc1 | 45.1% | 55.3% | 90% | 90.1% |
| COc1cc(C(F)(F)F)nc2ccc(C)c(N)c12 | < 0% | 30.2% | < 0% | < 0% |
| Cc1cc(C)n2nc(C(=O)Nc3cc(C(F)(F)F)ccc3N3CCOCC3)nc2n1 | 82.6% | 77.1% | 75.9% | 68.5% |
| O=C(NCCc1ccn(-c2ccccc2)n1)C1CCCCC1 | 13.1% | 20.1% | < 0% | 3.27% |
| Cc1cccc(Cn2ccc(NC(=O)c3ccc4c(c3)OCO4)n2)c1 | 18.2% | 6.8% | 12.8% | 17.9% |
| Cc1cc(Nc2ccc(C(F)(F)F)cc2)n2ccnc2n1 | 97.2% | 94.6% | 97.3% | 94.4% |
| NCC(c1cccs1)S(=O)(=O)c1ccccc1 (centres undefined) | 36.2% | < 0% | < 0% | 4.01% |
| O=C(Nc1ccc(F)c(-c2nc3cc(-c4ccccc4)cnc3[nH]2)c1)N1CCCC1 | 17.5% | 25.6% | 3.27% | < 0% |
| FC(F)(F)c1nnc2ccc(Cl)nn12 | 8.81% | 7.29% | < 0% | 8.78% |
| C[C@]1(O)C[C@@H](c2nc(-c3ccc4ccc(-c5ccccc5)nc4c3)c3c(N)nccn32)C1 | 35% | 34.1% | 53.2% | 43.8% |
| CCc1ccccc1-n1c(C)cn2c3c(=O)n(C(C(=O)OC)C(C)C)c(=O)n(C)c3nc12 (centres undefined) | 72.6% | 83% | 84.3% | 87.9% |

| Compound | growth inhibition [1] | growth inhibition (1 µM, minimal medium (MM)) | growth inhibition [2] | growth inhibition (5 µM, minimal medium (MM)) |
| --- | --- | --- | --- | --- |
| CCCCS(=O)(=O)Nc1ccc2cnn(C)c2c1 | 3.73% | < 0% | 13.4% | 1.13% |
| CC(C)(C)c1ccc(N[C@@H]2CCCC[C@H]2NC(=O)c2ccco2)cc1 | 20.8% | 20.6% | < 0% | 1.67% |
| CC(C)(C(=O)Nc1ccc(F)cc1)n1cc(-c2ccccc2F)cn1 | 0.0824% | < 0% | 5% | 15.7% |
| c1ccc(-c2cc(N3CCCCC3)c3ccccc3n2)nc1 | 3.57% | < 0% | 37.4% | 26.9% |
| CC1CCCN(C(=O)C(C)Nc2cc(Cl)ccc2N2CCOCC2)C1 (centres undefined) | 90.5% | 94.3% | 91% | 94.9% |
| Nc1ncnc2c1ncn2C[C@@H](O)[C@@H](O)C(=O)O | 44.8% | 43% | 48.6% | < 0% |
| O=C(CN1CCOCC1)Nc1ccc2ncnc(Nc3ccc(OCc4cccc(F)c4)c(Cl)c3)c2c1 | 2.86% | 9.8% | 94.7% | 91.9% |
| Cc1ccc(S(=O)(=O)n2cc(-c3ccnc(N)c3)c3cc(Br)cnc32)cc1 | 95.2% | > 100% | 97.8% | 95.2% |
| c1ccc(Oc2ccc(-c3cncc(-c4ccc5[nH]ccc5c4)n3)cc2)cc1 | > 100% | < 0% | 86.5% | 91.5% |
| CN(C)CCNC(=O)N1CCCN(c2ncnc3cc(-c4ccccc4)sc23)CC1 | 72.9% | 99.2% | > 100% | 87% |
| CC(=O)NC[C@@H]1CN(c2ccc(N3CCOCC3)c(F)c2)C(=O)O1 | 18.8% | 11.7% | < 0% | < 0% |
| O=C(Nc1ccccc1-c1nc2c(C(=O)O)cccc2o1)c1ccccc1 | < 0% | 0.353% | < 0% | < 0% |
| NS(=O)(=O)c1cccc(-c2ccc3ncc(N4CCOCC4)nc3c2)c1 | 47% | 71% | > 100% | 88.7% |
| c1ccc(-c2nc(NC3CCCCC3)cc(C3CC3)n2)nc1 | 80.6% | 56.8% | 94.6% | 93.6% |
| COC(=O)c1cccc2oc(-c3cccc(OC)c3NC(=O)c3cc(-c4ccccc4)on3)nc12 | < 0% | < 0% | < 0% | < 0% |
| Cc1nc(-c2ccccn2)nc(N2CCC(Cc3ccccc3)C2)c1Cl (centres undefined) | 52.8% | 3.18% | 80.2% | 84.9% |
| Nc1cccnc1Nc1ccc(Cl)cc1 | 32% | < 0% | 47.3% | 19.2% |
| CCNC(=O)C(C)Nc1nc(-c2cccnc2)nc2sc(C)c(C)c12 (centres undefined) | 5.05% | < 0% | 16.8% | 31.6% |
| Clc1cccc(C(c2ccc(CN3CCNCC3)cc2)n2ccnc2)c1 (centres undefined) | 93.2% | > 100% | 93.5% | 91.5% |
| COc1ccc2nc(C)cc(OCC(=O)Nc3ccccc3OC)c2c1 | 11.7% | < 0% | < 0% | 27.5% |
| O=C(NC1CC1)c1ccc(CSCc2ccccc2Cl)o1 | 59.9% | > 100% | > 100% | 90.8% |
| COC(=O)c1c(NC(=O)c2cc3ccccc3oc2=O)sc2c1CCN(Cc1ccccc1)C2 | < 0% | 8.51% | 5.7% | 1.3% |
| CCOc1ccc2cc(-c3nn(CC4CCN(C)CC4)c4ncnc(N)c34)ccc2c1 | 39.8% | 15.5% | 51.2% | 16.8% |
| COc1ccc(-c2nn(C(C)C)c3ncnc(N)c23)cc1OC | 86.7% | 81.7% | 97.3% | 90.9% |

| Compound | growth inhibition [1] | growth inhibition (1 µM, minimal medium (MM)) | growth inhibition [2] | growth inhibition (5 µM, minimal medium (MM)) |
| --- | --- | --- | --- | --- |
| Cc1cc(C)nc(-n2nc(C)cc2Nc2ccccc2)n1 | 16.6% | 9.77% | 69.8% | 34.2% |
| CNC(=O)CNc1nc(-c2ccccn2)nc2scc(-c3ccccc3)c12 | 8.9% | 9.62% | 61.2% | 37.3% |
| O=C(C1CCN(c2nnnn2-c2ccccc2)CC1)N1CCc2ccccc2C1 | 43.4% | 33% | < 0% | < 0% |
| O=C(NCc1cc(Cl)cc(Cl)c1)c1c(C(F)(F)F)nc2ccccn12 | 2.45% | 10.6% | 31.8% | 9.63% |
| Cc1cc(NCC(C)C)c2[nH]nc(-c3ccccc3)c2n1 | 89.6% | 94.3% | 99.7% | 87.9% |
| c1ccc(Oc2ccc(-c3cc(N4CCNCC4)[nH]n3)cc2)cc1 | 32.1% | 29.2% | 40.3% | 34.4% |
| Cc1ccc2nc(C)c(-c3ccn(Cc4ccccc4)n3)n2c1 | 43% | 33.9% | 36.8% | < 0% |
| O=C(Nc1ccccc1)c1ccc(-c2cc3ccncc3cc2OC2CCNCC2)s1 | 98.5% | > 100% | 96.1% | 94.6% |
| CCC(=O)Nc1ccccc1C(=O)Nc1ccccn1 | < 0% | < 0% | < 0% | < 0% |
| CC(C)(C)OC(=O)N1CCC(Cn2nc(-c3cnc4ccccc4c3)c3c(N)ncnc32)CC1 | > 100% | < 0% | 64.1% | 52.3% |
| CCc1ccc(C(NCc2nc(N)nc(N(C)C)n2)C(C)C)cc1 (centres undefined) | 9.14% | < 0% | 51.5% | 9.29% |
| FC(F)(F)c1cccc(-c2nc3c(NCc4ccncc4)nccc3[nH]2)c1 | 99.9% | > 100% | 95.4% | 96% |
| O=C(NC1CCCCC1)N1CCN(Cc2ccc3c(c2)OCO3)CC1 | < 0% | < 0% | < 0% | < 0% |
| CC(C)C(C(=O)Nc1ccc(S(=O)(=O)N(C)C)cc1)c1ccc(Cl)cc1 (centres undefined) | 96.6% | 94.8% | 98.6% | 90.3% |
| COc1ccc(-c2cc(NC(=O)c3ccc(F)cc3Cl)ccc2OC)cc1 | 8.71% | 13.2% | < 0% | < 0% |
| Cc1nn2c(O)c3c(nc2c1-c1ccc(F)cc1)CCCC3 | 11% | 13.4% | 36.7% | 24.6% |
| COc1cc(C2=NCCN2)ccc1-c1cn(-c2cccc(C3=NCCN3)c2)nn1 | 68.5% | 86.7% | > 100% | 88.7% |
| Cc1cc(C(=O)Nc2ccc(-c3ccccc3)cc2)no1 | 96.4% | 91.1% | 84.6% | 94% |
| CC[C@@H]([C@H](C)O)n1ncn(-c2ccc(N3CCN(c4ccc(OC[C@@H]5CO[C@@](Cn6cncn6)(c6ccc(F)cc6F)C5)cc4)CC3)cc2)c1=O | 45.5% | 50.3% | 88.9% | 83.4% |
| CCCCN(CCCC)c1c(C#N)cc(S(=O)(=O)Nc2ccccc2)cc1C#N | < 0% | < 0% | 39.9% | 35.7% |
| COc1ccc(Oc2ccc([C@@H](C)N(C)c3ncc4c(N)nc(N)nc4n3)cc2)cc1 | 13.7% | < 0% | > 100% | 89.1% |
| Cc1noc(C)c1C(=O)N1CCCC(c2[nH]c3c(C)cccc3c2-c2ccncc2)C1 (centres undefined) | 97.7% | 95.3% | 92.6% | 92.4% |
| O=C(N[C@H](Cc1ccccc1)C(=O)Nc1ccccc1N1CCOCC1)c1cccs1 | 6.47% | 2.12% | 47.7% | 27.5% |
